Source: PubChem (The Scripps Research Institute Molecular Screening Center)
ssDAF-12 act: activates DAF-12 receptor from parasite S. stercoralis | HEK293 ssDAF-12/GRIP1 lit1-tk-luc reporter, luminescence; % of 3 µM dafachronic acid response | 370,000 tested, 1% active | activation, % at 6.8 µM;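 active means activation above the mean over all tested compounds plus 3 SD, cut at about 0.9% in these data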;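 further: 0% = DMSO-only wells and 100% = 3 µM delta7-dafachronic acid wells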
hcDAF12 agonist: H. contortus DAF-12 activation, primary screen | 370,000 tested, 1.4% active | AID 652067 | HEK293 hcDAF-12 lit1-tk-luc reporter, luminescence; 0% DMSO, 100% Δ7-dafachronic acid | activation, % at 6.8 µM;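 active means activation above the mean of all tested compounds plus 3 SD, cut at about 5.5% in these data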;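 further: 100% = response to 3 µM Δ7-dafachronic acid high control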
hgDAF-12 ag: hgDAF-12 agonism, primary luciferase screen; HEK293 GAL4-hgDAF12 UAS-luciferase reporter, agonist luminescence; normalized to butyrate control; activation, % at 6.8 µM; 370,000 tested, 1.8% active;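 active means activation above a cutoff set at the mean of all screened compounds plus 3 SD, cut at about 10% in these data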;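 further: 0% = DMSO wells and 100% = sodium butyrate wells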
DAX1 inh-1: NR0B1 (DAX1) inhibition; P51843; HEK293 Gal4-DAX1 luciferase reporter, luminescence; inhibition, % at 6.75 µM; 340,000 tested, 0.99% active; AID 504766;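 active means inhibition above the mean over all tested compounds plus 3 SD, cut at about 4.2% in these data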;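 further: 0% = DAX1-transfected cells with DMSO and 100% = empty-vector control cells with DMSO; inhibition shows as a rise in luminescence from relieved DAX1 repression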
Target sequence (P51843 207-470 limits assumed): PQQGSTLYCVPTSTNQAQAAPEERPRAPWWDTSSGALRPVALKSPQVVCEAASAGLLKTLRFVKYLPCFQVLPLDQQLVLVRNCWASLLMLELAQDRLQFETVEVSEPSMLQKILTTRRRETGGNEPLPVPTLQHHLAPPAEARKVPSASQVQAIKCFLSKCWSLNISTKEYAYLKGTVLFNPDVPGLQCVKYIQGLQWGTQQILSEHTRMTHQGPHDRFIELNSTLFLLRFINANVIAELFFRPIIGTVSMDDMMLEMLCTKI
FXN GAA850 act: increases GAA850 frataxin promoter reporter activity. HEK293 lucGAA850 FXN promoter luciferase reporter, 24 h; percent of 10 µM SAHA response. activation, % at 6 µM. 360,000 tested, 0.56% active. AID 540364;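 active means activation above the average of all compounds screened plus 3 SD, cutoff fixed separately per campaign, cut at about 7.5% in these data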;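 further: 0% = DMSO wells and 100% = 10 µM SAHA wells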
DAX1 inh-2: blocks DAX1 repression of SF-1 activated StAR promoter; HEK293T StAR-luciferase reporter, SF-1/DAX-1 repression relief; inhibition, % at 6.8 µM; 370,000 tested, 1.1% active; AID 652010;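 active means inhibition above the mean over all tested compounds plus 3 SD, cut at about 3.6% in these data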;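 further: 0% = DAX-1 cells with DMSO and 100% = cells lacking DAX-1 with DMSO; higher inhibition means more luminescence from relief of DAX-1 repression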
hgDAF12 ag: confirmation of H. glycines DAF-12 agonists; 3,300 tested, 80% active; activation, % at 6.8 µM; shares compounds with hgDAF-12 ag; HEK293 GAL4-hgDAF12 luciferase reporter, agonist mode; percent of butyrate response;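 active means mean activation over triplicate wells above the hit cutoff derived from the earlier primary screen, cut at about 11% in these data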;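 further: 0% = DMSO low control and 100% = 2 mM sodium butyrate high control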
LXRb DAF12 ctr: LXR-beta agonism as DAF-12 counter-screen; shares compounds with hgDAF-12 ag; HEK293 Gal4-LXR luciferase reporter, 24 h; activation, % at 6.8 µM; 3,300 tested, under 10 active; AID 743051;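 active means mean activation of the triplicate above a set limit carried over from the primary screen, none filed active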
An asterisk follows results filed as active; / = no result shown. The list is not random: actives were taken first. Their share in the collection is about 4.5%.

SMILES	ssDAF-12 act	hcDAF12 agonist	hgDAF-12 ag	DAX1 inh-1	FXN GAA850 act	DAX1 inh-2	hgDAF12 ag	LXRb DAF12 ctr
CCC/C=N/NC(=O)c1cccc(Br)c1	-1	-1	14*	1	3	0	3	0
Cc1ccc(C)c(NC(=O)c2cc(-c3ccc(Cl)cc3)nc3ccccc23)c1	-1	-1	15*	/	/	0	1	0
Cn1c(SCc2ccccc2Cl)nc2ccccc21	0	2	14*	3	1	3	15*	1
CC(C)c1ccc(/C=C(\NC(=O)c2ccccc2)C(=O)NCCN2CCOCC2)cc1	-1	1	1	1	0	0	/	/
Cc1noc(NS(=O)(=O)c2ccc(NC(=O)c3ccc(Cl)c(S(=O)(=O)N(C)c4ccccc4)c3)cc2)c1C	0	0	-1	0	2	2	/	/
Cc1c(/C=C/C(=O)c2ccc(O)cc2)cnn1C	0	4	17*	4	5	2	9	0
COc1ccc(/C=C/c2nc3ccccc3n2Cc2ccccc2OC)cc1	0	5	16*	3	4	4.4*	12*	1
CCn1c(SCC(=O)N2CCCCCC2)nc2c([nH]c3ccccc32)c1=O	0	5	1	0	1	1	/	/
CCOC(=O)N1CCN(S(=O)(=O)c2ccc(C(=O)Nc3nc4ccccc4s3)cc2)CC1	-1	2	-1	0	-1	0	/	/
Cc1nn(-c2ccccc2)cc1C(=S)Nc1ccccc1	-1	-1	14*	2	2	1	7	0
O=C(/C=C/c1cccnc1)c1ccc(F)c(F)c1	-1	-3	1	-2	4	0	/	/
O=C(NC1CCCC1)c1ccc(CN2CCOCC2)cc1	-1	-2	-2	1	0	0	/	/
O=C(N/N=C/c1ccc(Cl)cc1Cl)c1cccc(F)c1	0	4	15*	3	3	3	15*	1
COc1ccc(S(=O)(=O)NC2CCCC2)cc1Cl	-1	0	-1	0	-3	2	/	/
Cc1nc2ccc(S(=O)(=O)Nc3cc(-c4nc5cccnc5s4)ccc3C)cc2s1	0	5	17*	1	1	3	10	0
Cc1ccc(C(=O)COC(=O)c2ccc(O)cc2)cc1	-1	0	14*	2	6	1	8	0
O=[N+]([O-])c1cccnc1NCCNc1ncc(C(F)(F)F)cc1Cl	0	2	14*	3	3	2	15*	0
COC(=O)c1ccc2nc(NC(=O)C(C)C)sc2c1	0	2	14*	1	5	3	15*	1
Cc1[nH]c2ccccc2c1/C=N/NC(=O)c1cccs1	0.9*	6.1*	14*	7.9*	4	2	5	0
CCCC(=O)Nc1cc(-c2nc3ncccc3o2)ccc1Cl	0	0	3	0	1	-1	/	/
CN1C(=O)c2cc(NC(=O)Nc3ccccc3)ccc2OC[C@H]2O[C@@H](CC(=O)N[C@H]3CCN(Cc4ccccc4)C3)CC[C@@H]21	-1	1	-4	/	/	0	/	/
CC(C)Cc1ccc(/C=C/C(=O)NC2CC2)cc1	1	4	13*	0	4	3	12*	0
CC(=O)OC12CCCN(C1)/C(=C/c1ccccc1)C2 (stereo unspecified)	-1	-2	0	/	/	0	/	/
O=[N+]([O-])c1ccc(NN=Cc2ccc3c(c2)OCO3)nc1	0	4	15*	7.2*	3	3	17*	1
Cn1c(=O)c2nc3ccccc3nc2n(C)c1=O	-1	3	1	0	0	2	/	/
Cc1ccc(S(=O)(=O)Nc2ccccc2[N+](=O)[O-])cc1	-1	-1	28*	/	/	-2	1	0
CC1Oc2ccccc2C=C1/C=N/NC(=O)c1ccccc1 (stereo unspecified)	-1	2	14*	1	1	2	9	0
